# IL2 activator: qHTS of IL-2 Activators | 360,000 tested, 0.065% active | activation, % (series mostly up to about 46 µM) | IL-2 activation reporter assay, cell-based qHTS; stimulated with anti-CD3/CD4/CD28 beads; in transgenic mouse T cells; in the data active means activation above about 50%; inconclusive means mostly about 30% to 49%; further: 0% is about no effect
#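 Unstimulated transgenic mouse T cells; 60-min compound exposure; bead-based TCR/CD4/CD28 stimulation; 18 h culture, 37 degrees C; dual fluorescence (EGFP, DsRed) plate cytometry.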
# Nrf2 activator: qHTS of Nrf2 Activators; AREc32 ARE-luciferase reporter (MCF7-derived line), luminescence, 24 h; Potency, µM (top dose mostly 46.1 µM), for inactives: at the top dose activation, actives largely listed as activators; 410,000 tested, 0.31% active; further: potency means the concentration at half of the fitted maximal effect; % of control where 0% means no effect; nearly all actives have a fitted effect of over 65% in size
#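 AREc32_Fluc, 1000 cells/well, OPTI-MEM + 5% FBS, o/n 37 deg C 5% CO2; 23 nL cpd by pin tool, 24 hr; Steady-Glo 30 min RT, luminescence.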
# Nrf2 inh: Nrf2 qHTS screen for inhibitors; A549 ARE-Fluc reporter, luciferase luminescence, 18-24 h; Potency, µM (top dose mostly 46 µM), for the others: top-dose activity change, negative = inhibition, usual class: inhibitors; 360,000 tested, 2.1% active; AID 504444, 2011; further: potency means the concentration at half of the fitted maximal effect; on the % scale 0 is the no-effect control and ±100 the full control effect; nearly all actives have a fitted effect of over 60% in size
#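 Nrf2 function is reported as luminescence of an ARE-controlled luciferase in A549 cells. Compounds were tested at several concentrations, and a CellTiter-Fluor read on the same wells flagged cytotoxicity.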
# miR-21 reporter: qHTS Assay for Modulators of miRNAs and/orActivators of miR-21; HeLa miR-21 FLuc reporter, luciferase, 48 h; Potency, µM (series often up to 38.3 µM), for inactives: top-dose activity change, positive = activation, hits mostly activators; 340,000 tested, under 10 active; AID 2288, 2010;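 further: % of control where 0% means no effect; miR-21 action dims this reporter so a rising signal means less miR-21 action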
#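 HeLa cells stably expressing CMV-driven firefly luciferase with a downstream miR-21 binding sequence, endogenously expressing miR-21, were treated with titrations (up to about 40uM final) for 48 hours at 37 degree Celsius. Luciferase luminescence was read after lysis.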
# ClpP mod: qHTS Assay for Activators of ClpP. ATP-dependent Clp protease proteolytic subunit (Bacillus subtilis (strain 168)), P80244. purified B. subtilis ClpP, FRET peptide cleavage, 20 min. Potency, µM (highest dose often 57.5 µM), without a hit: top-dose activity change, negative = active. 340,000 tested, 1.9% active; active means well fitted falling curve with a large enough effect; inconclusive means small, poorly fitted or top-dose-only effect; inactive means no such curve, though single readings can be large or run the other way; further: potency means the concentration at half of the fitted maximal effect; the source files actives as falling curves though it sought activators and does not explain the sign; nearly all actives have a fitted effect of over 65% in size
# Target sequence (P80244 whole entry, looked up): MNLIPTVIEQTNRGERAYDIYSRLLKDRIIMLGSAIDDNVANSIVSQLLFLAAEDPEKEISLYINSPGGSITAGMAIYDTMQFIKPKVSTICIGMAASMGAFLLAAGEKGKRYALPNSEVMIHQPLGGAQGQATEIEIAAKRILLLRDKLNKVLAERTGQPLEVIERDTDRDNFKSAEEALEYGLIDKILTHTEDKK
#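 FRET quenching reversal measured ClpP activation: 10 microg/mL B. subtilis ClpP at pH 8 with the FRET-FV decapeptide, read at 430 nm after 320 nm excitation. The 20-min minus 0-min signal was scaled between DMSO/no-enzyme wells and ADEP (5.8 microM final).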
# A549 viability: Nrf2 qHTS screen for inhibitors: counterscreen for cytotoxicity; Potency, µM (titrated, usually from 46 µM), for the others: top-dose activity change, negative = cytotoxicity, most hits filed as inhibitors; 390,000 tested, 0.16% active; A549 ARE-Fluc cells, CellTiter-Fluor viability, 18-24 h; AID 504648, 2011; further: potency means the concentration at half of the fitted maximal effect; on the % scale 0 is the no-effect control and ±100 the full control effect
#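 A549 ARE_Fluc cells in 5% FBS OPTI-MEM were exposed to compounds in concentration-response for 18-24 h at 37 deg C. Viability was read by CellTiter-Fluor fluorescence (Ex 405/Em 525) after 30 min, before the luciferase read.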
# * = called active by the depositor; ? = inconclusive; · = no result given; [ ] = another dose, or the depositor's remark. Compounds with a hit are over-represented: about 3.7% of the library has one in this group of screens. Unless noted, the call rests on the fitted dose curve; in most records, active means well fitted curve in the direction sought with a large enough effect; inconclusive means small, poorly fitted or top-dose-only effect, or another doubt; inactive means no such curve, though single readings can be large; an effect the other way counts as inactive or inconclusive.
SMILES,IL2 activator,Nrf2 activator,Nrf2 inh,miR-21 reporter,ClpP mod,A549 viability
COc1ccc(-c2sc3ccc(N4CCOCC4)cc3c2C#CCO)cc1,-4,-3%,16µM*,·,-8%,-9%
CC12CCC(=O)C=C1CCC1C2C(=O)CC2(C)C1CCC2(O)C(=O)CO (centres undefined),-1,0%,6%,-3%,·,1%
Cc1ccc(S(=O)(=O)NCCCNS(=O)(=O)c2ccccc2[N+](=O)[O-])cc1,0,5%,18µM*,6%,-4%,3%
CCN1CCN(CCCNC(=O)c2cc3c(=O)[nH]c4ccccc4c3s2)CC1,-2,4%,3%,0%,8.9µM*,-14%
Cc1cccc(C(=O)NCC(=O)OCc2cc(=O)n3nc(C4CCCCC4)sc3n2)c1,·,1%,18%,-8%,-3%,-2%
COc1cc2nc(N3CCCN(C)CC3)nc(NC3CCN(Cc4ccccc4)CC3)c2cc1OC,·,·,·,·,4%,·
CCOc1cc(S(=O)(=O)NCCc2ccccc2C)c(OCC)cc1-n1cnnn1,-1,-1%,-23%,-12%,32µM*,-11%
COc1ccc(-c2nc3ccccc3nc2-c2ccc(OC)c(OC)c2)cc1OC,0,4%,?,4%,-1%,-9%
O=C(NCCc1ccccc1)c1cc2sccc2n1Cc1ccc(F)cc1,·,1%,?,1%,-4%,3%
COc1ccc(/C=N/NC(=O)CCc2n[nH]c(=O)[nH]c2=O)cc1OC,0,0%[9.22 µM],-5%,2%,-6%,8%
COc1cc(CN2CCNC(=O)C2CC(=O)O)cc(OC)c1 (centres undefined),0,0%,1%,-2%,·,14%
Cc1cc(NC(=O)COC(=O)C(Nc2ccc(C(F)(F)F)cc2Cl)C(C)C)no1 (centres undefined),-2,0%,23µM*,20%,1%,23µM*
Cc1noc(/C=C/c2cccnc2)c1[N+](=O)[O-],-2,14%,18µM*,?,-1%,?
CCN(CCCNC(=O)c1nn(-c2ccc(OC)c(Cl)c2)c(=O)c2c1c1ccccc1n2C)c1cccc(C)c1,·,3%,8%,-5%,4%,1%
Cc1ccccc1C(=O)Nc1cccc(C(=O)OCc2cc(=O)n3nc(C4CC4)sc3n2)c1,·,4%,·,-15%,0%,0%
Cc1ccc(NC(=O)CN(C)S(=O)(=O)c2cccc3nsnc23)cc1Cl,2,2%,18µM*,4%,1%,2%
Cc1ccc(-c2cc(C(=O)N3CCN(S(=O)(=O)c4ccc(Br)s4)CC3)[nH]n2)c(C)c1,·,-1%,-24%,21%,-7%,-3%
COc1ccc2[nH]c3c(c2c1)CCN1C(=O)C(CC(=O)NCC24CC5CC(CC(C5)C2)C4)C[C@H](C(=O)N2CCCCC2)[C@@]31C (some centres undefined),0,0%,?,·,-1%,?
CC1CCCN(CCCNC(=O)c2coc3nc4ccccc4nc23)C1 (centres undefined),0,-1%,13%,-19%,13µM*,-3%
O=C(CC1(O)C(=O)N(Cc2ccc3c(c2)OCO3)c2ccccc21)c1ccccc1 (centres undefined),0,1%,-15%,-11%,-1%,1%
CC(C)N(C(=O)CSc1ccc(S(=O)(=O)N2CCCCC2)cn1)c1ccccc1,0,0%,9.2µM*,·,0%,-1%
CC(=O)Nc1ccc(NC(=O)CSc2ccc(-c3cccnc3)nn2)cc1,0,0%,-25%,6%,-3%,1%
O=C1C(C=NCCCN2CCOCC2)=C(O)c2ccccc21,0,12%,1%,-19%,0%,-4%
O=C(CSc1ccc(-c2cccs2)nn1)Nc1cccc(F)c1,·,7%,21µM*,11%,?,0%

# From PubChem
